Source: PubChem BioAssay AID2315 (National Center for Advancing Translational Sciences (NCATS), 2010)
The whole screen tested about 290,000 compounds, of which about 27,000 (9.3%) were called active. The sample holds actives, similar compounds and a random draw of the others, so the mix is not that of the screen. Unmarked numbers belong to inactive results. Cut-off read from the data, not from the text of the source: active = inhibition mostly above about 28% (no sharp cut-off); inactive = mostly below about 43%.

Assay: A qHTS for Small Molecule Inhibitors of Shiga Toxin; note: 0% is about no effect
Settings: Vero cells, Shiga toxin protein synthesis inhibition reporter; at 38.7 µM, stronger effect = higher value
`CC(=O)N1c2ccc(S(=O)(=O)N3CCCC(C(=O)Nc4cccc(F)c4)C3)cc2CC1C` (stereo unspecified) gave an inhibition of -2.88%. With `O=C(Nc1ncc([N+](=O)[O-])s1)C1COc2ccccc2O1` (stereo unspecified) the inhibition was 93.4% (active). In the case of `Cc1ccc(NC(=O)CSc2cccc3cccnc23)c(C)c1`, the inhibition is reported as 21.1%. In the case of `O=C(O)c1cc(S(=O)(=O)N(Cc2ccccc2)c2cccc(C(F)(F)F)c2)ccc1Cl`, the inhibition is reported as -2.31%. With `COc1ccccc1CCNC(=O)c1c(C)nn(CC(C)C)c1Cl` the inhibition was 62.8% (active). Work on `COc1cccc(/C=N/Nc2ccc(Cl)nn2)c1` yielded an inhibition of 25.9%. For `COc1ccc(-c2nnc(SCc3cccnc3)o2)cc1`, the inhibition was 48.5% (active). `Cc1cc(OCc2ccc(C(=O)Nc3ccc(C(=O)O)cc3)o2)ccc1Cl` showed an inhibition of 2.97%. `O=C(Cc1ccccc1)Nc1ccc(NC(=O)c2cccnc2)cc1` gave an inhibition of -11.9%. `Cc1cc(C)c(C#N)c(Nc2cccc(Br)c2)n1` gave an inhibition of -8.95%. `COc1ccc(OCC(=O)Nc2nnc(-c3ccco3)s2)cc1` gave an inhibition of 2.24%. With `COc1ccc(CN2CCCC(C(=O)N3CCCCC3)C2)cc1` (stereo unspecified) the inhibition was -9.61%. In the case of `Cc1nn(C)cc1C(=O)NNC(=S)Nc1ccc(Cl)cc1`, the inhibition is reported as 3.52%. Compound `COc1ccc(C(C(=O)NC(C)(C)C)N(Cc2ccc(F)cc2)C(=O)CCC(=O)Nc2cc(C)on2)cc1` (stereo unspecified) has an inhibition of -4.11%. In the case of `Cc1nc2ccccc2cc1OCc1ccc(F)cc1`, the inhibition is reported as 29.8% (active). With `CCCNC(=O)C(=O)Nc1cc2c3c(c1)CCC(=O)N3CCC2` the inhibition was 5.83%. `CCOC(=O)c1oc2c(CN3CCN(C)CC3)c(O)ccc2c(=O)c1-c1ccc(Br)cc1` gave an inhibition of 15.8%. Compound `CCC(=O)NCCc1nc2ccccc2n1CC` has an inhibition of -5.67%. For `CC(=O)c1ccc(N2CCN(S(=O)(=O)c3ccc4c(c3)CC(=O)N4C)CC2)cc1`, the inhibition was 54.4% (active). In the case of `CSCC[C@H](NC(=O)N1CCn2c1nc1ccccc12)C(=O)NCc1ccc2c(c1)OCO2`, the inhibition is reported as -0.771%. `Nc1ccc(S(=O)(=O)Nc2nccc(/C=C/c3ccc(Br)s3)n2)cc1` gave an inhibition of 2.79%. In the case of `COc1ccc(OC)c(C(=O)c2ccc(C(=O)O)cc2)c1`, the inhibition is reported as 29.1%. With `Cc1cc(S(=O)(=O)Nc2ccc(C(=O)NCC(c3ccco3)N3CCCC3)cc2)ccc1F` (stereo unspecified) the inhibition was -11.6%. In the case of `Cc1cc2occ(CC(=O)NNC(=O)c3ccccc3F)c2cc1C`, the inhibition is reported as 18%. Compound `CCOc1ccc(C(=O)Nc2ccc(S(=O)(=O)NCC3CCCO3)cc2)cc1OCC` (stereo unspecified) has an inhibition of 12.5%. In the case of `O=S(=O)(Nc1ccc2[nH]ncc2c1)c1ccccc1Cl`, the inhibition is reported as -6.01%. `OC(c1nc2ccccc2[nH]1)C(O)C(O)C(O)c1nc2ccccc2[nH]1` (stereo unspecified) showed an inhibition of 19.2%. In the case of `COc1cc(C(=O)N[C@@H](C)C(=O)NCc2ccco2)cc(OC)c1OC`, the inhibition is reported as -3.33%. `COc1ccc(-c2cc(=O)oc3cc(OC(C)C(=O)Nc4ccc(CN5CCOCC5)cc4)ccc23)cc1` (stereo unspecified) showed an inhibition of -3.54%. In the case of `COc1ccc(C(=O)Nc2ccccc2C(=O)N/N=C/c2ccccc2OC)cc1`, the inhibition is reported as 89.2% (active). With `NS(=O)(=O)c1ccc(NC(=O)COC(=O)c2c3c(nc4ccccc24)/C(=C\c2ccc4c(c2)OCO4)CCC3)cc1` the inhibition was 3.72% (active). For `CN(c1ccc(C(=O)N2CCc3ccccc3C2)cc1)S(C)(=O)=O`, the inhibition was 52.2% (active). Compound `Cc1cc(N2CCCC2)n2nc(C)c(-c3ccccc3)c2n1` has an inhibition of 24.9%. With `Fc1cc(F)c2nc(N3CCOCC3)sc2c1` the inhibition was 87.4% (active). Work on `O=C(O)c1ccc(S(=O)(=O)N2CCOCC2)o1` yielded an inhibition of -9.6%. In the case of `Cn1cccc1/C=N/NC(=O)c1ccc(OC(F)(F)C(F)F)cc1`, the inhibition is reported as 33.1% (active). For `COc1ccc(N2CCN(C3CC(=O)N(c4ccc5c(c4)OCCO5)C3=O)CC2)cc1` (stereo unspecified), the inhibition was -9.64%. `CCc1nc2cccnc2n1-c1ccc(C(=O)O)cc1` gave an inhibition of -6.32%. For `Nc1ccc(N=Nc2ccccc2Cl)c(N)n1`, the inhibition was 105% (active). `Cc1ccc(NC(=O)C(CC(=O)O)C2CCCO2)c(C)c1` (stereo unspecified) gave an inhibition of -1.94%. With `Cc1cccc(C)c1NC(=O)N1CC(C)OC(C)C1` (stereo unspecified) the inhibition was -12.3%. For `COCCN1C(=O)C(=O)/C(=C(/O)c2ccc(S(=O)(=O)N3CCCCC3)cc2)C1c1ccc(OC)c(OC)c1` (stereo unspecified), the inhibition was 11%. `CC(=O)Nc1ccc(S(=O)(=O)Nc2nccc(/C=C/c3ccccc3F)n2)cc1` gave an inhibition of 21.8%. In the case of `Cc1cccc(OCCC(=O)Nc2ccccc2C(N)=O)c1`, the inhibition is reported as 5.43%. Work on `COc1ccc(CN(C)C(=O)CC(c2ccccc2)c2ccccc2)cc1` yielded an inhibition of 6.72%. For `COC(=O)c1ccc(N2CCOCC2)c(NC(=O)c2ccc(Br)o2)c1`, the inhibition was 31.4%. For `CC(=O)N[C@@H](C)C(=O)N1CCC(n2nccc2NC(=O)CCCc2ccccc2)CC1`, the inhibition was 57.5% (active). For `O=C(N/N=C/c1cccc(O)c1)c1cc2c(ccc3ccccc32)o1`, the inhibition was 6%. `CCOc1ccc(C)cc1S(=O)(=O)NC1CCCCCC1` showed an inhibition of -4.32%. With `CCN1CCN(Cc2c(O)ccc3c(=O)c(-c4ccc(OC)c(OC)c4)c(C(F)(F)F)oc23)CC1` the inhibition was 21.4% (active). With `Cc1ccc2c(c1)c1ncn(Cc3ccc(F)cc3)c(=O)c1n2C` the inhibition was -13.4%. Work on `Cc1ccc(NC2CCCN(C(=O)CCC3(C)CC3)C2)cc1C` (stereo unspecified) yielded an inhibition of -22.1%. `Cc1c(C(=O)N2CCCc3ccccc32)sc2nc(-c3ccccc3)cn12` gave an inhibition of 21.5%. In the case of `Cc1ccc(C)c(S(=O)(=O)N2CCN(C(=O)Nc3ccccc3)CC2)c1`, the inhibition is reported as 17.4%. With `COc1ccc(OC)c(NC(=O)c2ccc3c(c2)C(=O)N(c2ccc(OC(C)=O)cc2)C3=O)c1` the inhibition was -4.38%. `COc1ccc(N2CCN(C(=O)C3CCN(C(=O)c4ccccc4Cl)CC3)CC2)cc1` showed an inhibition of 26.7%. Work on `O=C(Nc1ccccc1-c1ccccc1)c1ccccc1[N+](=O)[O-]` yielded an inhibition of 2.33%. `O=C(Nc1ccon1)c1cccc(Cl)c1` gave an inhibition of 5.52%. With `O=C(OCC#CCSc1nnc(-c2ccncc2)o1)c1sc2ccccc2c1Cl` the inhibition was -13.4%. Work on `O=C(N/N=C/c1ccc(O)c2ccccc12)c1cccnc1` yielded an inhibition of 24.3%. For `Cc1ccccc1CN1CCNC(=O)C1CC(=O)NCCC1=CCCCC1` (stereo unspecified), the inhibition was -8.04%. Work on `CCOc1ccc(CN2CCN(Cc3ccc4cc(F)ccc4n3)CC2CCO)cc1` (stereo unspecified) yielded an inhibition of -9.76%. `Cc1cc(/C=C2/NC(=O)NC2=O)c(C)n1-c1cccnc1` gave an inhibition of 44.4%. With `c1ccc(CSc2nnc(-c3ccco3)n2Cc2ccccc2)cc1` the inhibition was 94.3% (active). `CCCc1ccc(OCCNC(=O)c2ccccc2Br)cc1` gave an inhibition of 34.3%. `COC(=O)c1cccc(NS(C)(=O)=O)c1` gave an inhibition of 7.52%. `CCN(CC(=O)Nc1ccc(C)c(S(=O)(=O)N(C)C)c1)Cc1ccccc1` showed an inhibition of 12.4%. For `O=C(NCCCN1CCOCC1)c1ccc2c(c1)N(Cc1cccc(F)c1)C(=O)c1ccccc1S2`, the inhibition was -12.3%. In the case of `O=C(CSc1nnc2n1CCCN2)c1ccccc1`, the inhibition is reported as 53.5% (active). Compound `O=C(O)CCn1c(Cc2ccccc2)nc2ccccc21` has an inhibition of 22.4%. With `CCOc1ccc(C(CC(=O)O)NC(=O)Cc2ccccc2)cc1OC` (stereo unspecified) the inhibition was -3.82%. For `COc1ccccc1-c1nnc(SCC(=O)Nc2ccccc2)o1`, the inhibition was 22.9%. With `COc1ccccc1Nc1ncnc2c1oc1ccccc12` the inhibition was 53.4% (active). For `COc1ccccc1NC(=O)C1CCCN(c2cc(C)nc3ncnn23)C1` (stereo unspecified), the inhibition was 2.25%. Work on `COc1cccc(N2CCN(c3ccc4nnc(CCC(=O)N5CCN(C)CC5)n4n3)CC2)c1` yielded an inhibition of -1.7%. With `COc1ccc(CNc2nc3c(c(=O)[nH]c(=O)n3C)n2Cc2ccccc2)cc1` the inhibition was -4.35%. Work on `COc1ccc(CCNC(=O)C(=O)NCC2OCCN2S(=O)(=O)c2ccc(F)cc2)cc1OC` (stereo unspecified) yielded an inhibition of 2.97%. With `Cc1ccc(-c2cc(C(=O)N3CCC4(CC3)OCCO4)no2)cc1` the inhibition was 58.1% (active). Work on `CCOc1ccccc1/C=N/NC(=O)CNC(=O)COc1ccccc1` yielded an inhibition of 11.6%. `Cc1cccc(NC(=O)c2nnn(-c3cccc(C(F)(F)F)c3)c2N)c1` showed an inhibition of 31.4%. Work on `CCOC(=O)c1cccc(NC(=O)CN2C(=O)C3CC=CCC3C2=O)c1` (stereo unspecified) yielded an inhibition of -2.13%. `Cc1ccccc1NC(=O)CCNS(=O)(=O)c1ccc2[nH]c(=O)oc2c1` showed an inhibition of -2.35%. In the case of `COc1cccc(CNC(=O)C2CCCN(c3ncnc4c3nc3n4CCCCC3)C2)c1` (stereo unspecified), the inhibition is reported as -3.2%. In the case of `O=c1c2ccccc2ncn1/N=C/c1ccccc1`, the inhibition is reported as 89.3% (active). Compound `C[C@H](NC(=O)C1CCN(S(=O)(=O)c2ccccc2)CC1)C(=O)NCc1ccccc1` has an inhibition of -3.31%. `Cc1ccc(N=Cc2c(O)cc(C)oc2=O)c(C)c1` showed an inhibition of -1.09%. `NS(=O)(=O)c1ccc(CCNC(=O)c2nc(CS(=O)(=O)c3ccc(Cl)cc3)no2)cc1` showed an inhibition of -2.78%. `Cc1cc(Cl)c(S(=O)(=O)N(C)C)cc1OCC(N)=O` gave an inhibition of 9.4%. With `O=C(Cn1cnc2c(cnn2-c2ccc(F)cc2)c1=O)NCCc1ccccc1` the inhibition was -0.429%. For `CN1CCN(NC(=O)c2ccc(S(=O)(=O)N3CCCCCC3)cc2)CC1`, the inhibition was -4.86%. Work on `COc1ccc(CCNS(=O)(=O)c2cc3c(cc2C)NC(=O)CO3)cc1OC` yielded an inhibition of 14.5%. For `CC(=O)c1cccc(NC(=S)N2CCN(S(C)(=O)=O)CC2)c1`, the inhibition was -3.09%. With `Cc1ccc(SCCSc2ncccn2)cc1` the inhibition was 38.6% (active). Compound `O=C(Nc1cc(C(F)(F)F)ccc1Cl)c1cc(C2CC2)on1` has an inhibition of -4.26%. For `CCc1ccc(OCC2c3cc(OC)c(OC)cc3CCN2C(C)=O)cc1` (stereo unspecified), the inhibition was -3.8%. Work on `CSc1ccccc1N1CCN(CCCCCC(=O)NC2CCCc3ccccc32)CC1` (stereo unspecified) yielded an inhibition of -5.33%.
